# Results as given in PubChem BioAssay (NCI).
# The panel holds about 83,000 compounds, 20% with a hit somewhere; the sample as a whole holds those more often.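 The endpoint reported here, percent growth, reads 100 for growth as untreated, 0 for no net growth and -100 for all cells dead.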 Values without a mark were called inactive. Active and inactive are the calls of the source. How the source made its calls: active means growth percent below 10; inactive means the rest.
# System: MDA-MB-468 breast
# Test: NCI-60 one-dose screen, 48 h (100 = growth as untreated, 0 = no growth, -100 = all killed)
# Conditions: 10 µM unless noted
row,SMILES,growth
1,COc1ccc(Cl)cc1-n1nnc(-c2nc3ccccc3[nH]2)c1N,63.2%
2,COc1cc(C2CC(c3ccc(Cl)cc3)=NN2C(C)=O)ccc1Oc1nc2c(c(=O)n(C)c(=O)n2C)n1C (stereo not drawn),76.6%
3,Nc1ccn(C2O[C@H](CO)[C@@H](O)[C@@H]2O)c(=O)n1 (stereo partly drawn),78.3%
4,NCCCN(CCCN)CCCNCc1c2ccccc2c(CNCCCN(CCCN)CCCN)c2ccccc12,83.4%
5,O=C(CN1N=C(c2ccc(F)cc2)CCC1=O)Nc1nc2ccccc2s1,97.7%
6,COc1ccc(NC(=O)c2nc(-c3cc(OC)c(OC)c(OC)c3)n(-c3cccc4ccccc34)n2)cc1OC,46.4%
7,COc1ccc(/C=C/C(=O)/C=C/c2cc3ccccc3[nH]c2=O)cc1,43.9%
8,CCC(C)[C@H](NC(=O)NC(=O)NC(=O)CI)C(=O)OC (stereo partly drawn),86.4%
9,COc1ccc(-c2cc(-c3cc(OC)ccc3OC)nc(N)c2C#N)cc1,70.2%
10,COc1cc2ccccc2cc1C(=O)NC(=S)Nc1ccc(-c2nc3ccccc3[nH]2)cc1,90.2%
11,COc1cc2nc(-c3ccc(C)cc3)cc(OCCCNCC3CCCO3)c2cc1OC (stereo not drawn),68.8%
12,CCCC(O)Cn1ncc(C(=O)OCC)c1NC(=O)NCc1cccc(F)c1 (stereo not drawn),97.3%
13,Cc1ccc(NCCN(C)C)c2c(=O)c3ccccc3sc12,26%
14,c1ccc(C(=NNc2nc3ccccc3o2)c2ccccn2)nc1,-27.4% (active)
15,CC(=O)c1nc2ccccc2n1CCN1CCN(C)CC1,-20.2% (active)
16,O=C1OCC2=C1C(c1cccc(F)c1)c1cc3c(cc1N2CCO)CCC3 (stereo not drawn),-5.09% (active)
17,O=C(O)c1ccc2c(c1)nc(Nc1cccc(Cl)c1)c1ccncc12,-36.1% (active)
18,Cc1ccc(C2CC(c3cccc(Nc4ccncc4)c3)=NN2c2ccccc2)cc1 (stereo not drawn),-78.5% (active)
19,Cc1nc2c(c(N3CCCc4ccccc43)n1)CCC2,8.12% (active)
20,COc1ccccc1CNCCCN1C(=O)c2ccc3c4c(ccc(c24)C1=O)C(=O)N(CCCN)C3=O,-88.1% (active)
21,COc1ccc([N+](=O)[O-])c(S(=O)(=O)c2ccc(Cl)cc2)n1,52%
22,O=C1C(Nc2ccccn2)=C(I)C(=O)c2ncccc21,-70.1% (active)
23,Cn1ncc2c(Nc3ccc(Br)cc3)nc(Nc3ccc(Br)cc3)nc21,51.4%
24,N/C(=N\OC(=O)c1ccccc1)C(C(=O)NOC(=O)c1ccccc1)C1CCCCC1 (stereo not drawn),80.8%
25,CCN(CC)CCCC(C)Nc1cc(-c2cccc(OC(F)(F)F)c2)nc2ccc(N3CCCC3)cc12 (stereo not drawn),-56.3% (active)
26,COc1ccc(/C=N/Nc2ccnc3cc(Cl)ccc23)cc1Cl,-71.9% (active)
27,Cc1nc(Nc2ccc(S(=O)(=O)Nc3cc(C)on3)cc2)c2ccccc2n1,104%
28,COc1cc(/C=C\c2cc(/C=C\c3ccc(O)c(OC)c3)n(C(=O)CNc3ccc(Cl)cc3)n2)ccc1O,1.63% (active)
